In PubChem BioAssay (NCATS):
Inconclusive results are not listed. Where a call stands in place of a potency, no number is given. A number with no mark means an inactive call. Calls of active or inactive are those of the source. Calls come from the whole dose curve; as a rule, active = well fitted activation curve with a large enough effect; inconclusive = small, poorly fitted or top-dose-only effect; inactive = flat fitted curve, though single readings scatter.

Assay: Primary redox qHTS assay for identification of artifact compounds. (AID 1845223)
Conditions: Amplex Red/HRP redox cycling with DTT, fluorescence; series mostly up to 53.8 µM
How it was run: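 Redox-cycling detection via DTT (250 uM final) oxidation coupled to Amplex Red (25 uM)/HRP (250 mU/mL) in HBSS. 15 min preincubation plus 30 min after DTT, room temperature. Ex/Em 525/598 nm; 4-parameter Hill fit against DMSO and 10 uM DA3003.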
With `COc1ccc2c(c1O)OC[C@H]1c3ccc(O)cc3O[C@@H]21` the Potency was “inactive”. For `C(#Cc1cccc(CN2CCOCC2)c1)CCN1CCCCC1`, the Potency was “inactive”. For `C/C(=C\CCC(C)(O)c1ccc(C)cc1)C(=O)O` (centres undefined), the Potency was “inactive”. For `CC1=C2CC3OC3(C)CCC3OC3(C)CC2OC1=O` (centres undefined), the Potency was “inactive”. With `CCC(C)(O)C(O)C(=O)OCc1ccc(O[C@@H]2O[C@H](CO)[C@@H](O)[C@H](O)[C@H]2O)cc1` (some centres undefined) the Potency was “inactive”. For `COC(=O)CC[C@@H](C)[C@H]1CC[C@H]2[C@@H]3CC(=O)[C@H]4C[C@H](OC(C)=O)CC[C@]4(C)[C@H]3CC[C@]12C`, the Potency was “inactive”. For `COCC(=O)N1CCc2cc(-c3csc(NC(=O)c4cc(OC)cc(OC)c4)n3)ccc21`, the Potency was “inactive”. In the case of `C=C1[C@H]2CC[C@]3(O)[C@@](CC[C@@H]4[C@](C)(C(=O)O)CCC[C@]43C)(C2)[C@H]1OC(=O)/C(C)=C\C`, the Potency is reported as “inactive”. In the case of `C[C@@H]1C(=O)O[C@H]2CC34[C@H]5C[C@@H](C(C)(C)C)C36[C@@H](OC(=O)[C@@H]6O)OC4(C(=O)O5)[C@]21O` (some centres undefined), the Potency is reported as “inactive”. With `NC(=O)[C@H]1CCCCc2c1[nH]c1ccc(Cl)cc21` the Potency was “inactive”. With `O=C(NCC(=O)N1CC[C@H](NC2CCC(O)(c3ccc(-c4ncccn4)cn3)CC2)C1)c1cccc(C(F)(F)F)c1` (some centres undefined) the Potency was “inactive”. For `C=C1CC23CC1(O)CCC2C1=CC2OC(=O)C(C)(C2O)C1C3C(=O)O` (centres undefined), the Potency was “inactive”. With `CCOC(=O)c1ccc(N(C)c2csc(-c3ccccc3)n2)cc1` the Potency was “inactive”. With `COc1cc2c(cc1O)C1(OC)Cc3ccc4c(c3C1N(C)CC2)OCO4` (centres undefined) the Potency was “inactive”. With `C[C@@H]1CC[C@]2(C(=O)O[C@@H]3O[C@H](CO)[C@@H](O)[C@H](O)[C@H]3O)CC[C@]3(C)C(=CCC4[C@@]5(C)C[C@@H](O)[C@H](O)C(C)(C)C5CC[C@]43C)C2[C@]1(C)O` (some centres undefined) the Potency was “inactive”. In the case of `CC1=C2C(=O)O[C@@H](c3ccoc3)[C@]2(C)CCC1`, the Potency is reported as “inactive”. For `COC1=CC(=O)C[C@@H](C)[C@]12Oc1cc(OC)cc(OC)c1C2=O`, the Potency was “inactive”. In the case of `C/C(=C/CO)CC[C@@H]1[C@@]2(C)CCC[C@](C)(C(=O)O)C2CC[C@@]1(C)O` (some centres undefined), the Potency is reported as “inactive”. Compound `CC1(CO)CC[C@]2(C(=O)O[C@@H]3O[C@H](CO)[C@@H](O)[C@H](O)[C@H]3O)CC[C@]3(C)C(=CCC4[C@@]5(C)CC[C@H](O[C@@H]6O[C@H](C(=O)O)[C@@H](O)[C@H](O)[C@H]6O)C(C)(C)C5CC[C@]43C)C2C1` (some centres undefined) has a redox activity (% of DA3003) of 19.9% [at 11.5 µM]. For `COC(=O)C1=CO[C@@H](O[C@@H]2O[C@H](CO)[C@@H](O)[C@H](O)[C@H]2O)[C@@H]2[C@@H](C(=O)OC)[C@@H](O)C(O)[C@H]12` (some centres undefined), the Potency was “inactive”. With `C=C1CCC2C(C)(C)CC(=O)CC2(C)C1CCC(C)CCOC(C)=O` (centres undefined) the Potency was “inactive”. In the case of `CC1(C)CC[C@]2(C(=O)O)CC[C@]3(C)C(=CCC4[C@@]5(C)CC[C@H](O[C@@H]6O[C@H](C(=O)O)[C@@H](O)[C@H](O)[C@H]6O)C(C)(CO)C5CC[C@]43C)C2C1` (some centres undefined), the Potency is reported as “inactive”. With `CC1=C(C)C(=O)OC(C(C)C2C(O)CC3C4C5OC5C5(O)CC(OC6OC(CO)C(O)C(O)C6O)CC(O)C5(C)C4CCC32C)C1` (centres undefined) the Potency was “inactive”. With `COc1cc(C(C)=O)ccc1O[C@@H]1O[C@H](CO[C@@H]2O[C@@H](C)[C@H](O)[C@@H](O)[C@H]2O)[C@@H](O)[C@H](O)[C@H]1O` the Potency was “inactive”. In the case of `CC(c1c[nH]c2ccccc12)C(O)C(=O)O` (centres undefined), the Potency is reported as “inactive”. For `CC1=CC(=O)C[C@H]2[C@@H]1CC[C@@H](C)[C@]21CO[C@H](c2ccoc2)C1=O`, the Potency was “inactive”. With `CC1(CO)CC2C(O)C(=O)C3(CO)CC3(C)C2C1` (centres undefined) the Potency was “inactive”. For `COC1C2=C(COC2=O)C2(C)CCCC(C)(CO)C2C1OC(=O)c1ccccc1` (centres undefined), the Potency was “inactive”. For `O=S(=O)(Nc1ccc(C(O)(C(F)(F)F)C(F)(F)F)cc1)c1cccs1`, the Potency was “inactive”. In the case of `O=C(O)CCc1cc2ccoc2cc1O[C@@H]1O[C@H](CO[C@@H]2OC[C@](O)(CO)[C@H]2O)[C@@H](O)[C@H](O)[C@H]1O`, the Potency is reported as “inactive”. `C[C@@H]1O[C@@H](O[C@H]2[C@H](OC(=O)C34CCC(C)(C)CC3C3=CCC5C6(C)CC(O)C(O[C@@H]7O[C@H](CO)[C@@H](O)[C@H](O)[C@H]7O)C(C)(C(=O)O)C6CCC5(C)C3(CO)CC4)O[C@H](C)[C@H](O)[C@@H]2O)[C@H](O)[C@H](O)[C@H]1O[C@@H]1OC[C@@H](O)[C@H](O)[C@H]1O` (some centres undefined) showed a redox activity (% of DA3003) of 9.03% [at 11.5 µM]. For `COc1c(C)c(C(=O)c2ccc(N)c(C(=O)O)c2)n2ccccc12`, the Potency was “inactive”. In the case of `C=CC(C)(C)O[C@@H]1O[C@H](CO[C@@H]2OC[C@](O)(CO)[C@H]2O)[C@@H](O)[C@H](O)[C@H]1O`, the Potency is reported as “inactive”. For `C/C(=C\CO)CC/C=C(\C)C(=O)O[C@H]1[C@H](OC2OC=C(C(=O)O)C3CCC(C)(O)C23)O[C@H](CO)[C@@H](O)[C@@H]1O` (some centres undefined), the Potency was “inactive”. With `Nc1ccn([C@@H]2C(F)=C(CO)[C@@H](O)[C@H]2O)c(=O)n1` the Potency was “inactive”. With `O=C(Nc1cccnn1)N1CCC(=Cc2cccc(Oc3ccc(C(F)(F)F)cn3)c2)CC1` the Potency was “inactive”. In the case of `C[C@@H]1CC[C@]2(C)C(C[C@@H](O)[C@H](O)[C@]23CO3)[C@@]1(C)CCc1ccoc1` (some centres undefined), the Potency is reported as “inactive”. In the case of `CC1(C)CC[C@]2(C(=O)O[C@@H]3O[C@H](CO)[C@@H](O)[C@H](O)[C@H]3O)CC[C@]3(C)C(=CCC4[C@@]5(C)C[C@@H](O)[C@H](O)C(CO)(CO)C5CC[C@]43C)C2[C@@H]1O` (some centres undefined), the Potency is reported as “inactive”. With `CC(C)C1=CCC(C)(O)C(OC2OC(CO)C(O)C(O)C2O)C1` (centres undefined) the Potency was “inactive”.
